Laboratory results taken from PubChem BioAssay (NCI).
About 79,000 compounds went through this panel and 15% of them were active in at least one assay; those are over-represented in the sample as a whole. Rule as the data show it: active = growth inhibition above about 70%; inactive = the rest.

What was measured:
[1] = NCI Yeast Anticancer Drug Screen. Data for the rad50 strain (AID 155);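 also: 0% = growth of vehicle-only cultures of the same strain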; conditions: S. cerevisiae rad50 strain growth inhibition; at 50.0 µM; hits give high values
Procedure, shortened: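 Relative growth inhibition (compound vs vehicle) was measured in yeast with a defined repair-gene alteration.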

[2] = NCI Yeast Anticancer Drug Screen. Data for the mec2-1 strain (AID 157); conditions: S. cerevisiae mec2-1 strain, at 50.0 µM, hits give high values
Procedure, shortened: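 Using mec2-1 yeast: add compound, measure growth, express inhibition versus vehicle-treated cultures.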

[3] = NCI Yeast Anticancer Drug Screen. Data for the sgs1 mgt1 strain (AID 161);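 also: 0% = growth of cultures given vehicle only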; conditions: S. cerevisiae sgs1 mgt1 strain, at 50.0 µM, hits give high values
Procedure, shortened: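 Percent growth inhibition was derived by comparing compound-exposed mutant yeast with vehicle-exposed cultures. The strain carries alterations in DNA damage repair.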

[4] = NCI Yeast Anticancer Drug Screen. Data for the cln2 rad14 strain (AID 165);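 also: 0% = growth equal to vehicle treated cultures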; conditions: S. cerevisiae cln2 rad14 strain, at 50.0 µM, hits give high values
Procedure, shortened: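 Yeast strain cln2 rad14, bearing defects in cell cycle control and DNA repair, serves as the test system; values reflect growth inhibition compared with vehicle.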

[5] = NCI Yeast Anticancer Drug Screen. Data for the bub3 strain (AID 167); conditions: S. cerevisiae bub3 mutant strain, at 50.0 µM, hits give high values
Procedure, shortened: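 Screening used yeast with an engineered genetic alteration affecting cell cycle control. Compound-exposed cultures were compared with vehicle cultures, and reduced growth was taken as inhibition.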

[6] = NCI Yeast Anticancer Drug Screen. Data for the mlh1 rad18 strain (AID 175); conditions: S. cerevisiae mlh1 rad18 strain growth inhibition; at 50.0 µM; hits give high values
Procedure, shortened: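 Steps: expose repair-defective yeast to compound; measure growth; express inhibition against vehicle-treated controls.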

Measured: growth inhibition

C=CCCCCCCCCC(=O)OC1CCCCC1
inactive: [1] -9.25% | [2] 0.2% | [3] 11.1% | [4] -23.1% | [5] 15.4% | [6] 6.15%

CCc1cc(O)cc(C)c1Cl
inactive: [1] 55.1% | [2] 29.6% | [3] 46.1% | [4] 46.4% | [5] 44.3% | [6] 26.1%

Oc1[nH]c2ccccc2c1N=NC(=S)Nc1cccc(Cl)c1
inactive: [1] -0.35% | [2] 4.4% | [3] 55.5% | [4] 35% | [5] 23.5% | [6] 15.2%

CCOC(=O)Nc1nc2ccccc2n1CN1CCCCC1
inactive: [1] 18.5% | [2] 11.1% | [3] 23.4% | [4] 16.4% | [5] 0.2% | [6] 27.2%

COC(=O)c1cc(=O)n(C)[nH]1
inactive: [1] -0.55% | [2] 4.7% | [3] 0.75% | [4] -58.2% | [5] 6.65% | [6] -1.05%

COc1cc2oc3cc(OC)c(OC)c(CC=C(C)C)c3c(=O)c2c(O)c1CC=C(C)C
inactive: [1] -1.45% | [2] -30.6% | [3] 0.15% | [4] 5.8% | [5] -30.6% | [6] 21.2%

Cc1ccc(S(=O)(=O)O)c2c([N+](=O)[O-])cccc12
inactive: [1] -8.85% | [2] 6.75% | [3] -11.1% | [4] -32.4% | [5] -9.85% | [6] -22.6%

CC1=NN(c2ccc(S(=O)(=O)O)cc2)C(=O)C1N=Nc1ccc(C)c(S(=O)(=O)Nc2ccccc2)c1 (configuration not stated)
inactive: [1] 5.95% | [2] -17.9% | [3] 8% | [4] 15% | [5] 5.45% | [6] 10.8%

CC(/C=C/C=C(\C)C(=O)O)=C\C=C\C=C(C)\C=C\C=C(/C)C(=O)O
inactive: [1] -0.8% | [2] -21% | [3] 3.7% | [4] 6.6% | [5] -9.05% | [6] 17.9%

N#CCc1c(-c2ccccc2)n(S(=O)(=O)c2ccccc2)c2ccccc12
inactive: [1] 4.45% | [2] -2.55% | [3] -20.6% | [4] 8.45% | [5] -9.9% | [6] -5.3%

COC1(OC)C2(Cl)C(Cl)=C(Cl)C1(Cl)C1CCCCC12 (configuration not stated)
inactive: [1] 12.7% | [2] 11.1% | [3] 15.5% | [4] -57% | [5] -5.15% | [6] 2.3%

CCCCC(CC)(CO)CO
inactive: [1] 11.2% | [2] 3.95% | [3] 5.35% | [4] 1.05% | [5] -4.55% | [6] 16.6%

O=S(=O)(c1cnccc1N1CCN(CCO)CC1)N1CCCC1
inactive: [1] 6.4% | [2] -11.2% | [3] 8.5% | [4] -7.6% | [5] 3.05% | [6] -1.5%

O=P(O)(O)OC1C(OP(=O)(O)O)C(OP(=O)(O)O)C(OP(=O)(O)O)C(OP(=O)(O)O)C1OP(=O)(O)O.[Zn+2] (configuration not stated)
inactive: [1] -24.7% | [2] -4.8% | [3] -16.6% | [4] 9.6% | [5] -23% | [6] -6.2%

CC(=O)NCCN1CCN(C(C)=O)CC1
inactive: [1] 10.1% | [2] 10.7% | [3] -8.7% | [4] -37% | [5] -13.8% | [6] -15.2%

CC(C)c1sc([S-])n[n+]1-c1ccccc1
inactive: [1] 10.2% | [2] -0.65% | [3] -9.5% | [4] -15.4% | [5] -4.3% | [6] 7%

N#CCCC1(CCC#N)CCc2ccccc2C1=O
inactive: [1] 26.6% | [2] 1.2% | [3] 24.6% | [4] 25.9% | [5] 8.1% | [6] 40%

Cc1cc(=O)oc2c1ccc1occc(=O)c12
inactive: [1] -16.6% | [2] 10.4% | [3] -10.3% | [4] 4.95% | [5] 11.9% | [6] -11%

CCOC(=O)N1CCNCCN(C(=O)OCC)CCNCC1
inactive: [1] -3.95% | [2] 2.3% | [3] -4.3% | [4] 0.7% | [5] -4.5% | [6] 24.1%

COC(=O)c1ccccc1NC(=O)C(=O)NNC(=O)c1ccncc1
inactive: [1] 10.3% | [2] -3% | [3] -4.4% | [4] 7.55% | [5] -0.8% | [6] 22.1%

c1ccc(N=C(N2CCCC2)N(CCN2CCCC2)c2ccccc2)cc1
inactive: [1] -39.4% | [2] -58.1% | [3] -36.4% | [4] 1.35% | [5] -14.2% | [6] -28.2%

Nc1ccc(Cl)c(N)c1
inactive: [1] 9.1% | [2] 26.4% | [3] 18.2% | [4] 20.1% | [5] 14.9% | [6] 21.9%

CN1c2ccccc2N(C(=O)c2ccccc2)C(CC(=O)O)c2cccn21 (configuration not stated)
inactive: [1] -22.4% | [2] -40.5% | [3] -33.1% | [4] 23.8% | [5] -45% | [6] -16.3%

O=C(Nc1cccc(Cl)c1)Sc1c(Cl)c(Cl)c(Cl)c(Cl)c1Cl
inactive: [1] 24.4% | [2] 17.3% | [3] 26.4% | [4] 29.2% | [5] 7.3% | [6] 34.8%

O=C(Cl)N(C1CCCCC1)C1CCCCC1
inactive: [1] -19% | [2] -8.8% | [3] -1.5% | [4] -10.9% | [5] 2.35% | [6] -12.9%

NC(=O)N/N=C/c1cccc([N+](=O)[O-])c1
inactive: [1] -7% | [2] 27.8% | [3] -5.9% | [4] -32.5% | [5] 25.6% | [6] 0%

O=CNc1ccc(S(=O)(=O)c2ccc(NC=O)cc2)cc1
inactive: [1] 4.05% | [2] -35.7% | [3] 4.75% | [4] 26.6% | [5] 9.9% | [6] -18.1%

COCCN1CCC(CO)C1 (configuration not stated)
inactive: [1] 4.85% | [2] 11.5% | [3] 20.1% | [4] 2.05% | [5] 11.9% | [6] 10.5%

CC[N+](C)(CC)CCOC(=O)C(c1ccccc1)C(O)C1CCCC1 (configuration not stated)
inactive: [1] -6.85% | [2] 3.45% | [3] -0.2% | [4] -6.2% | [5] 20.9% | [6] -8.15%

CN1CCS(=O)(=O)C2CCCCC2C1=O (configuration not stated)
inactive: [1] 1.25% | [2] -13.4% | [3] 4.85% | [4] 11.8% | [5] 10.5% | [6] 1.1%

CC(C)c1ccc2c(c1)CCC1C2(C)CCCC1(C)C(O)c1ccccc1 (configuration not stated)
inactive: [1] 9.45% | [2] -6.65% | [3] 8.6% | [4] -17.1% | [5] 8.05% | [6] 32.1%

OC1CCC(C2CCCCC2)CC1 (configuration not stated)
inactive: [1] -8.5% | [2] -8.05% | [3] -2.65% | [4] 6.8% | [5] -14.3% | [6] -8.65%

CCOC(=O)N1CCN(c2ccc3ccc(N)nc3n2)CC1
inactive: [1] 22.1% | [2] -12.7% | [3] 28.8% | [4] -4.65% | [5] 18.9% | [6] 16.9%

C#CCI
inactive: [1] 20.9% | [2] 6.5% | [3] 6.95% | [4] 33.9% | [5] 7.35% | [6] 17.5%

C/C(=N/NC(N)=S)c1ccc[nH]1
inactive: [1] -18.1% | [2] -14.2% | [3] -3.75% | [4] 20.9% | [5] -39% | [6] -10.4%

O=C(Nc1ccccc1Cl)c1ccccc1O
inactive: [1] 10.1% | [2] -8.7% | [3] -3.2% | [4] -48.6% | [5] -5% | [6] -16.4%

O=C(NC12CC3CC(CC(C3)C1)C2)C(O)C(O)C(O)C(O)CO (configuration not stated)
inactive: [1] -16.6% | [2] -1.75% | [3] 20.1% | [4] 0.9% | [5] 5.6% | [6] 2.65%

COc1ccc(C(C)=O)cc1CO/N=C1\CSCc2ccccc21
inactive: [1] 22.9% | [2] 12.4% | [3] 34.5% | [4] 22.4% | [5] 48.2% | [6] 12.2%

COc1ccc(C(CCl)(CCl)c2ccc(OC)c(C)c2)cc1C
inactive: [1] -23.3% | [2] -74.1% | [3] -30.2% | [4] -4.05% | [5] 5.3% | [6] -20.4%

Cc1cc2nc(Cl)n(C3OC(CO)C(O)C3O)c2cc1C (configuration not stated)
inactive: [1] 16.6% | [2] -7.15% | [3] 0.15% | [4] 4.8% | [5] -1% | [6] 12.8%

CCCCCCNC(CC(N)=O)C(=O)O (configuration not stated)
inactive: [1] -13.2% | [2] 3.85% | [3] 11.3% | [4] 2.45% | [5] -12.8% | [6] -26.2%

CC1CC[N+]2(C)CCCC12 (configuration not stated)
inactive: [1] 1.1% | [2] -4.4% | [3] -5.3% | [4] -39.3% | [5] -23.9% | [6] -12.4%
